Calls of active or inactive are those of the source. The calls were made as follows: active = hit-call score of the fitted dose curve at least 0.9, where 1 is the maximum; inactive = score below 0.9.

Read-out in assay [1]: Tumor necrosis factor receptor superfamily member 6 (Homo sapiens) (UniProt P25445)
Briefly: LTEA_HepaRG_FAS: Life Technologies and Expression Analysis (LTEA) Assay for Fas cell surface death receptor (FAS) using HepaRG (AID 2283447). The note with it: mRNA level, 48 h; actives raise or lower the signal. A digest of the protocol:
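Differentiated human HepaRG cells, pre-cultured 48 h, were exposed in duplicate for 48 h to 8-point half-log concentrations (top 100 uM, 0.5% DMSO) in serum-free induction medium; FAS mRNA measured by qRT-PCR, normalized to ACTB/GAPDH/POLR2A, bidirectional fit versus DMSO.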

Read-out in assay [2]: Fatty acid synthase (Homo sapiens) (UniProt P49327)
The experiment in a line: LTEA_HepaRG_FASN: Life Technologies and Expression Analysis (LTEA) Assay for Fatty Acid Synthase (FASN) using HepaRG (AID 2283448). As to conditions: mRNA level, 48 h; actives raise or lower the signal. The essentials:
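FASN expression changes, up or down relative to 0.5% DMSO, were measured by qRT-PCR in human HepaRG cells after 48 h treatment with chemicals at eight concentrations (half-log steps from 100 uM).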

Read-out in assay [3]: Cyclin Dependent Kinase Inhibitor 1A (CDKN1A), CDKN1A (gene 1026)
The experiment in a line: LTEA_HepaRG_CDKN1A: Life Technologies and Expression Analysis (LTEA) Assay for Cyclin Dependent Kinase Inhibitor 1A (CDKN1A) using HepaRG (AID 2283450). The note with it: mRNA level, 48 h; actives raise or lower the signal. The essentials: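 Expression quantified by Fluidigm qRT-PCR with ACTB, GAPDH and POLR2A normalization, fitted bidirectionally against 0.5% DMSO. Cells: HepaRG, plated 48 h then treated 48 h in serum-free induction medium, top concentration 100 uM with half-log dilutions.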

Read-out in assay [4]: Cyclin D1 (CCND1), CCND1 (gene 595)
Briefly: LTEA_HepaRG_CCND1: Life Technologies and Expression Analysis (LTEA) Assay for Cyclin D1 (CCND1) using HepaRG (AID 2283451). The note with it: mRNA level, 48 h; actives raise or lower the signal. A digest of the protocol: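 Expression of CCND1 was quantified by qRT-PCR on Fluidigm arrays using ACTB, GAPDH and POLR2A as reference genes. HepaRG cultures, plated 48 h beforehand, were dosed for 48 h at up to 100 uM (half-log, 8 points) in 0.5% DMSO.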

Read-out in assay [5]: catalase (CAT), CAT (gene 847)
The experiment in a line: LTEA_HepaRG_CAT: Life Technologies and Expression Analysis (LTEA) Assay for catalase (CAT) using HepaRG (AID 2283452).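 As to AC50: TaqMan qRT-PCR signal normalized to ACTB GAPDH and POLR2A housekeeping genes.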 The note with it: mRNA level, 48 h; actives raise or lower the signal. A digest of the protocol:
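Differentiated HepaRG cells in serum-free induction medium were dosed 48 h in duplicate, eight half-log concentrations from 100 uM in 0.5% DMSO. Transcript measured by TaqMan qRT-PCR, normalised to ACTB/GAPDH/POLR2A, fitted bidirectionally against DMSO.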

Read-out in assay [6]: flavin-containing dimethylaniline monooxygenases 3 (FMO3), FMO3 (gene 2328)
Briefly: LTEA_HepaRG_FMO3: Life Technologies and Expression Analysis (LTEA) Assay for flavin-containing dimethylaniline monooxygenases 3 (FMO3) using HepaRG (AID 2283453). As to conditions: mRNA level, 48 h; actives raise or lower the signal. A digest of the protocol: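 Differentiated HepaRG cells in serum-free induction medium, exposed 48 h in duplicate to 8 half-log concentrations up to 100 uM in 0.5% DMSO. FMO3 mRNA by qRT-PCR, normalized to ACTB, GAPDH, POLR2A; bidirectional fit vs DMSO.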

Read-out in assay [7]: CFLAR gene, CFLAR (gene 8837)
Briefly: LTEA_HepaRG_CFLAR: Life Technologies and Expression Analysis (LTEA) Assay for CFLAR gene using HepaRG (AID 2283455). The note with it: mRNA level, 48 h; actives raise or lower the signal. The essentials:
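HepaRG cells were plated for 48 h, switched to serum-free induction medium, then exposed in duplicate for 48 h to 8 concentrations (top 100 uM, half-log steps, 0.5% DMSO). CFLAR mRNA was measured by qRT-PCR, normalized to ACTB, GAPDH and POLR2A.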

Read-out in assay [8]: Forkhead box O1 (FOXO1), FOXO1 (gene 2308)
The experiment in a line: LTEA_HepaRG_FOXO1: Life Technologies and Expression Analysis (LTEA) Assay for Forkhead box O1 (FOXO1) using HepaRG (AID 2283456). As to conditions: mRNA level, 48 h; actives raise or lower the signal. A digest of the protocol:
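Differentiated human HepaRG cells in serum-free induction medium were exposed in duplicate for 48 h to eight half-log concentrations (top 100 uM, 0.5% DMSO). FOXO1 mRNA was measured by TaqMan qRT-PCR, normalised to ACTB, GAPDH and POLR2A, and fitted bidirectionally against DMSO.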

Read-out in assay [9]: growth arrest and DNA damage 45 (GADD45A), GADD45A (gene 1647)
Briefly: LTEA_HepaRG_GADD45A: Life Technologies and Expression Analysis (LTEA) Assay for growth arrest and DNA damage 45 (GADD45A) using HepaRG (AID 2283458). As to conditions: mRNA level, 48 h; actives raise or lower the signal. A digest of the protocol:
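Cells plated and cultured 48 h, switched to serum-free induction medium, then dosed for 48 h (100 uM top, half-log dilutions, 0.5% DMSO). RNA was isolated and transcript measured by Fluidigm qRT-PCR.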

Read-out in assay [10]: Forkhead box O3 (FOXO3), FOXO3 (gene 2309)
Briefly: LTEA_HepaRG_FOXO3: Life Technologies and Expression Analysis (LTEA) Assay for Forkhead box O3 (FOXO3) using HepaRG (AID 2283459). The note with it: mRNA level, 48 h; actives raise or lower the signal. A digest of the protocol:
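Differentiated human HepaRG cells in serum-free induction medium were exposed in duplicate for 48 h to eight half-log concentrations up to 100 uM in 0.5% DMSO. FOXO3 mRNA was quantified by qRT-PCR, normalized to ACTB, GAPDH and POLR2A, with bidirectional fitting versus DMSO.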

Read-out in assay [11]: growth arrest and DNA damage 45 (GADD45B), GADD45B (gene 4616)
The experiment in a line: LTEA_HepaRG_GADD45B: Life Technologies and Expression Analysis (LTEA) Assay for growth arrest and DNA damage 45 (GADD45B) using HepaRG (AID 2283461). As to conditions: mRNA level, 48 h; actives raise or lower the signal. The essentials: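 Transcript level quantified by Fluidigm TaqMan qRT-PCR with three housekeeping genes for normalization, analyzed for up- or down-regulation against 0.5% DMSO. HepaRG cultures dosed 48 h at eight half-log concentrations up to 100 uM, duplicates.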

Read-out in assay [12]: ABC Transporter (ABCC3), ABCC3 (gene 8714)
Briefly: LTEA_HepaRG_ABCC3: Life Technologies and Expression Analysis (LTEA) Assay for ABC Transporter (ABCC3) using HepaRG (AID 2283462). The note with it: mRNA level, 48 h; actives raise or lower the signal. The essentials: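 Transcript level by TaqMan qRT-PCR, normalised to three housekeeping genes, fitted in both directions relative to vehicle. Chemicals tested in duplicate at eight half-log concentrations up to 100 uM for 48 h on HepaRG cells (0.5% DMSO).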

Read-out in assay [13]: ABC Transporter (ABCC2), ABCC2 (gene 1244)
Briefly: LTEA_HepaRG_ABCC2: Life Technologies and Expression Analysis (LTEA) Assay for ABC Transporter (ABCC2) using HepaRG (AID 2283464). The note with it: mRNA level, 48 h; actives raise or lower the signal. The essentials:
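Endpoint is ABCC2 transcript level from qRT-PCR, normalized to three housekeeping genes and fitted bidirectionally relative to DMSO. Human HepaRG cells received test chemical for 48 h at up to 100 uM (8 points, half-log steps, 0.5% DMSO), duplicate wells.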

Read-out in assay [14]: ATP-citrate lyase (ACLY), ACLY (gene 47)
Briefly: LTEA_HepaRG_ACLY: Life Technologies and Expression Analysis (LTEA) Assay for ATP-citrate lyase (ACLY) using HepaRG (AID 2283466). As to conditions: mRNA level, 48 h; actives raise or lower the signal. The essentials: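 Differentiated human HepaRG cells in serum-free induction medium exposed 48 h, in duplicate, to eight half-log concentrations from 100 uM top in 0.5% DMSO; ACLY mRNA measured by qRT-PCR, normalized to ACTB, GAPDH, POLR2A, fitted bidirectionally versus DMSO.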

Assay [15] is described as follows: CEETOX_H295R_ESTRONE: CeeTox H295R High-throughput Steroidogenesis Assay for Estrone (AID 2283441).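 Also: estrone secreted into medium measured by LC-MS/MS after dansyl derivatization.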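 As to AC50: human adrenal H295R cells prestimulated with forskolin for two days.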 The note with it: actives raise or lower the signal. A digest of the protocol:
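H295R cells prestimulated 48 h with 10 uM forskolin, then exposed 48 h to chemicals in 0.1% DMSO final; estrone in medium extracted with MTBE, dansyl-derivatized, quantified by HPLC-MS/MS; bidirectional fitting versus DMSO, viability by MTT.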

The nature of assay [16]: CEETOX_H295R_PROG: CeeTox H295R High-throughput Steroidogenesis Assay for Progesterone (PROG) (AID 2283442).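 As to AC50: human H295R adrenal cells primed with 10 µM forskolin before dosing.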 The note with it: actives raise or lower the signal. The essentials:
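Progesterone secreted by human H295R cells was measured by LC-MS/MS following 48 h chemical exposure at 0.1% DMSO, preceded by 48 h forskolin (10 uM) stimulation. Same-well MTT viability; cytotoxic concentrations diluted 10- or 100-fold and retested.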

Assay [17] is described as follows: CEETOX_H295R_TESTO: CeeTox H295R High-throughput Steroidogenesis Assay for Testosterone (TESTO) (AID 2283457).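 As to AC50: cells exposed to chemicals for 48 h before medium collection.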 As to conditions: actives raise or lower the signal. A digest of the protocol:
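Testosterone secreted into the medium over 48 h by H295R cells (maximum passage 10) was quantified by LC-MS/MS after MTBE extraction. Fitted in both directions against DMSO, with concentrations diluted until MTT viability was ≥70%.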

Read-out in assay [18]: Cyclin D2 (CCND2), CCND2 (gene 894)
The experiment in a line: LTEA_HepaRG_CCND2: Life Technologies and Expression Analysis (LTEA) Assay for Cyclin D2 (CCND2) using HepaRG (AID 2283449).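 Also: CCND2 transcript measured by TaqMan qRT-PCR and normalised to three housekeeping genes.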 The note with it: mRNA level, 48 h; actives raise or lower the signal. A digest of the protocol: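 Differentiated human HepaRG cells were exposed for 48 h in serum-free induction medium to eight half-log concentrations topping at 100 uM (0.5% DMSO vehicle). CCND2 mRNA was quantified by TaqMan qRT-PCR, normalised to ACTB, GAPDH and POLR2A, and fitted bidirectionally against DMSO.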

Read-out in assay [19]: ABC Transporter (ABCB1), ABCB1 (gene 5243)
Briefly: LTEA_HepaRG_ABCB1: Life Technologies and Expression Analysis (LTEA) Assay for ABC Transporter (ABCB1) using HepaRG (AID 2283460). The note with it: mRNA level, 48 h; actives raise or lower the signal. The essentials:
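Differentiated human HepaRG cells, plated 48 h then switched to serum-free induction medium, were exposed in duplicate to eight half-log concentrations up to 100 uM in 0.5% DMSO for 48 h. ABCB1 mRNA was measured by TaqMan qRT-PCR, normalized to ACTB/GAPDH/POLR2A.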

Chain of Fatty acid synthase (Homo sapiens) (P49327 whole entry, looked up): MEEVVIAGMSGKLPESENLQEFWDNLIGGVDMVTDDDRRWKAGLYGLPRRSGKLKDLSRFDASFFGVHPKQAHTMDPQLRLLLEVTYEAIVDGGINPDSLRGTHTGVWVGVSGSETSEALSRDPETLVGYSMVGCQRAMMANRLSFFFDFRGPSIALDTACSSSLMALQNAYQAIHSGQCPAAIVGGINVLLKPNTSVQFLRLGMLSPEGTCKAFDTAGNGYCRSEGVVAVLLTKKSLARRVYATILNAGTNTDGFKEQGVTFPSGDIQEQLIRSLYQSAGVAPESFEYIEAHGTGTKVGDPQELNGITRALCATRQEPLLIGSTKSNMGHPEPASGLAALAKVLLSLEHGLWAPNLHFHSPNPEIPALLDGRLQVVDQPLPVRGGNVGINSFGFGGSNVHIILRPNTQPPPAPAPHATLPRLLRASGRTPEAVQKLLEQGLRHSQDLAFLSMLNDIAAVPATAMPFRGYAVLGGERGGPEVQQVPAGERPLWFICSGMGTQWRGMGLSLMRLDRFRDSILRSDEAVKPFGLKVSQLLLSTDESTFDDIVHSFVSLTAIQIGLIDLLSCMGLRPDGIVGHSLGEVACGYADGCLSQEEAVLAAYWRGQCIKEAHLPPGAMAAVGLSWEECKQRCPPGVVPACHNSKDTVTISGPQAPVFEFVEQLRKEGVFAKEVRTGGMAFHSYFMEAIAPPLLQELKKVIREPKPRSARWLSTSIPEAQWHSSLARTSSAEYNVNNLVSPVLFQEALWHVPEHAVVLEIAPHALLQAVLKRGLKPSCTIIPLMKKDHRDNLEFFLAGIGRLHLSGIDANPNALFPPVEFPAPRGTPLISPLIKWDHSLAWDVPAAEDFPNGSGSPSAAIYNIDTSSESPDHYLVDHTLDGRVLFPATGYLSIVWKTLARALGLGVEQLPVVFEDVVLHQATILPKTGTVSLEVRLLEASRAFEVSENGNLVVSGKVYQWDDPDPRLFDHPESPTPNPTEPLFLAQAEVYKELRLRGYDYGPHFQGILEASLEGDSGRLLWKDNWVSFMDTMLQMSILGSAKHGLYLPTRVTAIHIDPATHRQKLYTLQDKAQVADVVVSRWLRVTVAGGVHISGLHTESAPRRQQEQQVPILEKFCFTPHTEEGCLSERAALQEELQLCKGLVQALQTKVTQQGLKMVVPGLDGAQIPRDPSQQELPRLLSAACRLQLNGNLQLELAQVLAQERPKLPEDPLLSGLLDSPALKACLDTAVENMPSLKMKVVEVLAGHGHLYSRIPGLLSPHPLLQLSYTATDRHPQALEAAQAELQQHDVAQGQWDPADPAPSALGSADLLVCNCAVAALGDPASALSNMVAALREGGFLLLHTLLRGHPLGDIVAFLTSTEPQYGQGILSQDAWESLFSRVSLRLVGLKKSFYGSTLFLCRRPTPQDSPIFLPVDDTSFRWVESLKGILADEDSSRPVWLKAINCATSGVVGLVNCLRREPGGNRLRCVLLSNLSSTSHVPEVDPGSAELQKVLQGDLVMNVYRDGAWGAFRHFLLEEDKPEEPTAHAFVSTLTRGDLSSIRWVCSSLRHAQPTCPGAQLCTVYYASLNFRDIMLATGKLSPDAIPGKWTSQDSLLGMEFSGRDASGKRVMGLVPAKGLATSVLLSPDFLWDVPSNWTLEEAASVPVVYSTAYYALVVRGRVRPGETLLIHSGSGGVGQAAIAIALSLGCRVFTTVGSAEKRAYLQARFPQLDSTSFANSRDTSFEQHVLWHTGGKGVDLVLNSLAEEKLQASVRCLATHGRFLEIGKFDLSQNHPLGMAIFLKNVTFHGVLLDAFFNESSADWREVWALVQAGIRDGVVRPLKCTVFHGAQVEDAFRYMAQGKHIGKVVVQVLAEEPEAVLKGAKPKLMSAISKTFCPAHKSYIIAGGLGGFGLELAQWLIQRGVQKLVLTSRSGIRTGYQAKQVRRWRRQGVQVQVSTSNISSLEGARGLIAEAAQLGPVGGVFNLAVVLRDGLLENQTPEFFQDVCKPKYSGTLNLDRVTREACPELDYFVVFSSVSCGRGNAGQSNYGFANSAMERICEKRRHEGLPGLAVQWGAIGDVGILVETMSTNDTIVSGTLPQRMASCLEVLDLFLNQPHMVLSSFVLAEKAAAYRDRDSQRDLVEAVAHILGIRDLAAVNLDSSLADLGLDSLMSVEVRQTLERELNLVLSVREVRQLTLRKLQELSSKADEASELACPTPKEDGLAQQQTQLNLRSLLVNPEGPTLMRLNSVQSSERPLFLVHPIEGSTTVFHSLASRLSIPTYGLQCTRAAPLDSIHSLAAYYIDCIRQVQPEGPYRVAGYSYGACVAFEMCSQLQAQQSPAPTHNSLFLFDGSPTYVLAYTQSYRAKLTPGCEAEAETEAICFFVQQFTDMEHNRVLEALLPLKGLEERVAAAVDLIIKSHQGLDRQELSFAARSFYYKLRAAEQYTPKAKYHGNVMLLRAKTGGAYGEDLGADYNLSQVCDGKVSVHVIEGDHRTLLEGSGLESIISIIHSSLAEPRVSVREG

Consider `CS(=O)(=O)c1ccc([C@@H](CC2CCCC2)C(=O)Nc2cnccn2)cc1Cl`, for which the compound was called inactive in [1], in [4], in assay [7], in assay [8], in assay [10] and in assay [11]. In addition, the outcome in assay [12], in assay [13] and in [14] was inactive. The AC50 in assay [2] was 50 µM (active); in assay [3] it was 50 µM (active); in assay [5] it was 83.3 µM (active); in assay [6], 78.6 µM (active); in [9] it was 9.92 µM (active).

For the compound `Clc1ccc(Nc2nnc(Cc3ccncc3)c3ccccc23)cc1`, the AC50 in assay [15] was 4.2 µM (active). Moreover, the compound was called inactive in [16].

As for `c1cc[nH]c1`, the result in [16] and in assay [17] was inactive.

As to `O=C(c1ccccc1)c1ccccc1`, the compound was classed as inactive in [1], in assay [2], in assay [18], in [3], in assay [4] and in assay [5]. The outcome in assay [6], in assay [7], in [8], in [9], in assay [10] and in [19] was inactive. For the same compound, the result in [11], in assay [12], in [13] and in assay [14] was inactive.

As for `CC(C)(c1ccc(Oc2ccc(N)cc2)cc1)c1ccc(Oc2ccc(N)cc2)cc1`, in assay [15], the call was inactive. The results for the AC50 in [16] and in [17] were 0.134 µM (active) and 0.334 µM (active), respectively.

As usually defined, the AC50 is the concentration at which the activity in the assay is half-maximal.

For the origin of these results see PubChem BioAssay (EPA / NIEHS).
